15 compounds from PubChem BioAssay (NCI) can be followed below.

SMILES strings stand for the structures. This is part of a sample that, as a whole, favours compounds with a hit. Of some 83,000 tested, about 20% had one in any assay.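 Compound tested at a single concentration for 48 hours in 96-well plates; a percent growth value below 10 was scored as active.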 A number with no mark means an inactive call. Calls of active or inactive are those of the source.

Holding throughout (assay): NCI-60 one-dose screen, 48 h (100 = growth as untreated, 0 = no growth, -100 = all killed)
Details in all cases: 10 µM unless noted

For assay [1], the system named is T-47D breast.
In assay [2] the test system is BT-549 breast.
The test system of assay [3] is MDA-MB-435 melanoma.
The test system of assay [4] is SW-620 colon.
The subject of assay [5] is MCF7 breast.
Assay [6] relates to HCT-116 colon.
The subject of assay [7] is HCC-2998 colon.
The subject of assay [8] is KM12 colon.

As to `CC/C(=C(/c1ccc(Cl)cc1)c1ccc(OCCN2CCCC2)cc1)c1ccccc1`, the growth in assay [1] is 47.6%; in assay [2] it was 77.8%; in assay [3] it was 60.2%; in assay [4], 11.8%; in assay [5], 23.1%; in assay [6] it was 29.7%. Besides, the growth in assay [7] is 97.6%; in assay [8], 37.1%.
Consider `O=C1c2c(c3c4cccnc4[nH]c3c3ccc4ccccc4c23)C(=O)N1O`, for which the growth in assay [1] was 40.7%; in assay [2] it was 45%; in assay [3], 47.9%; in assay [4] it was 21.2%; in assay [5], 20.8%; in assay [6], 26.5%. The values for the growth in assay [7] and in assay [8] were 77.2% and 50.2%, respectively.
For `Cc1cc(N2CCOCC2)nc(N(CCCNc2ccnc3cc(Cl)ccc23)Cc2ccc3c(c2)OCO3)n1`, the growth in assay [1] is -45.9% (active); in assay [2], -38.3% (active); in assay [3] it was -45.1% (active); in assay [4], -3.78% (active); in assay [5], 3.11% (active); in assay [6] it was -76.9% (active). For the same compound, the values for the growth in assay [7] and in assay [8] were -58.2% (active) and 0.0851% (active), respectively.
`O=C(CN1C(=O)NC2NC(=O)NC21)N/N=C/c1cccc([N+](=O)[O-])c1` (stereo not given): the growth was 107% in assay [1]; 102% in assay [2]; 98.1% in assay [3]; 105% in assay [4]; 91.8% in assay [5]; 116% in assay [6]. Besides, the figures for the growth in assay [7] and in assay [8] were 118% and 104%, respectively.
`CCOC(=O)/C(=C\c1ccccc1Cl)P(=O)(OCC)OCC`: the growth is 39.5% in assay [1]; 57.6% in assay [2]; 45.1% in assay [3]; 46.6% in assay [4]; 17.8% in assay [5]; 44.2% in assay [6]. For the same compound, the results for the growth in assay [7] and in assay [8] were 94.5% and 52.9%, respectively.
With `COc1cc(/C=C2\C(=O)N(CCOc3cc(O)c4c(=O)cc(-c5ccccc5)oc4c3)c3ccccc32)cc(OC)c1O`, the growth in assay [1] was 65.4%; in assay [2], 51%; in assay [3], -40.2% (active); in assay [4], 22.2%; in assay [5], 31%; in assay [6], 28.2%. In addition, the values for the growth in assay [7] and in assay [8] were 80% and 51.2%, respectively.
For `Cn1cc(-c2ccc3occ(-c4cccc(-c5ccncc5)c4)c3n2)cn1`, the growth in assay [1] was -6.42% (active); in assay [2], 10.9%; in assay [3], -2.73% (active); in assay [4], 17.8%; in assay [5], 6.54% (active); in assay [6], 10.4%. Moreover, the growth in assay [7] is 45%; in assay [8], 12.4%.
For the compound `CC1=C(C(=O)OCc2ccccc2)C(c2ccc3c(c2)OCO3)n2c(nc3ccccc32)N1` (stereo not given), the growth is 40.9% in assay [1]; 50.5% in assay [2]; -35.4% (active) in assay [3]; 17.6% in assay [4]; 20.6% in assay [5]; 18.8% in assay [6]. The growth in assay [7] is 56.4%; in assay [8] it was 17.3%.
For the compound `O=C1/C(=C/c2cccc([N+](=O)[O-])c2)COc2ccc(O)c(O)c21`, the growth in assay [1] is -16.8% (active); in assay [2] it was -3.03% (active); in assay [3], -33.4% (active); in assay [4] it was -31.4% (active); in assay [5], 1.76% (active); in assay [6], -74.8% (active). The growth in assay [7] was -85.2% (active); in assay [8] it was -45.7% (active).
With `Cc1ccc(-c2nc(C#N)c(S(=O)(=O)n3nc(C)cc3N)o2)cc1`, the growth in assay [1] is 55.2%; in assay [2], 80.4%; in assay [3], 96.2%; in assay [4] it was 15%; in assay [5], 88.2%; in assay [6], 65.5%. For the same compound, the growth in assay [7] is 110%; in assay [8], 92.8%.
As to `CSc1nc(CC(C)C)c(C#N)c(=O)n1C`, the growth is 33.4% in assay [1]; 58.8% in assay [2]; 65.8% in assay [3]; 63.1% in assay [4]; 38.7% in assay [5]; 60.4% in assay [6]. The growth in assay [7] was 79.4%; in assay [8], 86.5%.
For `CCOC(=O)CC1C(CNC(=O)NC)OC(n2cnc3c(NC(=O)Nc4ccccc4)ncnc32)C1O[Si](C)(C)C(C)(C)C` (stereo not given), the growth is 27.1% in assay [1]; 81.6% in assay [2]; 53.6% in assay [3]; 71.2% in assay [4]; 18.1% in assay [5]; 16.7% in assay [6]. Besides, the growth was 61.8% in assay [7] and 43.4% in assay [8].
For the compound `CCC(=C(c1ccc(OCCN(CC)CC)cc1)c1ccc(OCCN(CC)CC)cc1)c1ccc(Cl)cc1`, the growth in assay [1] was -55.4% (active); in assay [2] it was 61.5%; in assay [3], -92% (active); in assay [4], -75.5% (active); in assay [5], -73.3% (active); in assay [6], -87.7% (active). In addition, the growth is -91% (active) in assay [7] and -82.2% (active) in assay [8].
Turning to `CCN(CC)CCN1C(=O)c2c(c(C)c3c(oc4cc(OC)ccc43)c2C)C1=O`, the growth in assay [1] is 104%; in assay [2] it was 98.2%; in assay [3], 95.6%; in assay [4], 96.3%; in assay [5], -8.69% (active); in assay [6], 94.1%. Besides, the results for the growth in assay [7] and in assay [8] were 103% and 102%, respectively.
On to `CCOC(=O)C#Cc1c(CC(=O)OCC)nnn1[C@H]1O[C@@H](CO)[C@@H]2OC(C)(C)O[C@@H]21`, for which the growth in assay [1] was 38.2%; in assay [2], 87.3%; in assay [3], 87.2%; in assay [4], -19% (active); in assay [5], 11.5%; in assay [6], 65.2%. In addition, the growth in assay [7] was 107%; in assay [8], 103%.
